Results from PubChem BioAssay AID504832 (National Center for Advancing Translational Sciences (NCATS), 2011).
In all, about 310,000 compounds went through this assay and about 18,000 (5.8%) were called active. Not shown: some 22% with an inconclusive outcome. Calls follow the shape of the dose curve; as a rule, active = well fitted inhibition curve with a large enough effect; inconclusive = small, poorly fitted or top-dose-only effect, or another doubt; inactive = no such curve, though single readings can be large or run the other way. The entries come from a sample that favours actives as a whole. Entries that show only a call come without a potency.

Assay: Primary qHTS for delayed death inhibitors of the malarial parasite plastid, 48 hour incubation
Settings: P. falciparum luciferase growth in erythrocytes; series mostly up to 28.7 µM
Method in brief: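 Luciferase-expressing P. falciparum in infected erythrocytes (2% hematocrit, 0.1% parasitemia final) in RPMI 1640/0.5% Albumax were exposed to compound for 48 hours at 37 C, 5% CO2; growth read as luminescence.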
Potency is read from the fitted curve at half-maximal effect.

Q: With `CN(c1ccccc1)S(=O)(=O)c1ccc(NC(=O)COc2ccccc2)cc1` as the compound, how does the Potency read?
A: Its Potency is “inactive”.

Q: For `CC(C)c1ccc(NC(=O)[C@@H](NC(=O)N2CC(=O)Nc3ccccc32)C(C)C)cc1`, which Potency is on record?
A: Its Potency is “inactive”.

Q: With `COC(=O)c1cc(S(=O)(=O)Nc2ccc(C)c(F)c2)c[nH]1` as the compound, how does the Potency read?
A: Its Potency is “inactive”.

Q: For `C[n+]1ccc(C(=O)NCc2ccccc2)cc1`, which Potency is on record?
A: Its Potency is “inactive”.

Q: With `CC(=O)c1ccc(N2CCN(CC(O)c3ccccc3)CC2)cc1` (stereo not drawn) as the compound, how does the Potency read?
A: The Potency was “inactive”.

Q: Which Potency does the source give for `O=C(c1c(F)cccc1F)N1CCN(c2ncc(Br)cn2)CC1` here?
A: Its Potency is “inactive”.

Q: Which Potency does the source give for `Cc1ccc(NC(=O)CCN2C(=O)c3ccccc3C2=O)cc1C` here?
A: The Potency was “inactive”.

Q: With `CC(=O)C(C)n1cnc2scc(-c3ccc(C)cc3)c2c1=O` (stereo not drawn) as the compound, how does the Potency read?
A: The Potency was “inactive”.

Q: With `CC(Cc1ccccc1)NCCC(c1ccccc1)c1ccccc1` (stereo not drawn) as the compound, how does the Potency read?
A: Its Potency is 10.4 µM (active).

Q: For `COc1ccc(/C=N\NC(=O)c2sc(N)nc2C)cc1OC`, which Potency is on record?
A: Its Potency is “inactive”.

Q: With `COc1ccc(-c2noc(C(C)NS(=O)(=O)c3ccc(NC(C)=O)cc3)n2)cc1` (stereo not drawn) as the compound, how does the Potency read?
A: Its Potency is “inactive”.

Q: Which Potency does the source give for `COc1ccc(-c2[nH]ncc2/C=N/NC(=O)c2cc(Br)ccc2O)c(OC)c1` here?
A: The Potency was “inactive”.

Q: For `COc1ccccc1OCC(=O)OCc1cc(-c2ccco2)on1`, which Potency is on record?
A: The Potency was “inactive”.

Q: For `Cc1ccc(S(=O)(=O)NC2CCCCCC2)cc1C(N)=O`, which Potency is on record?
A: Its Potency is “inactive”.

Q: With `Cc1ccc(-c2cc(C(=O)NCc3cn(C)nc3C)c3cc(Br)ccc3n2)cc1` as the compound, how does the Potency read?
A: Its Potency is 2.94 µM (active).

Q: Which Potency does the source give for `Cn1c(=O)c2c(ncn2CC(=O)N2CCN(c3ccccc3)CC2)n(C)c1=O` here?
A: The Potency was “inactive”.

Q: With `CCC(C)C(N=C1NS(=O)(=O)c2ccccc21)C(=O)N1CCC(C)CC1` (stereo not drawn) as the compound, how does the Potency read?
A: The Potency was “inactive”.

Q: With `Cc1cccc(OCC(=O)NCCNC(=O)c2cccnc2)c1` as the compound, how does the Potency read?
A: Its Potency is “inactive”.

Q: Which Potency does the source give for `CC1CCCCC1NC(=O)c1cc(=O)[nH]c2ccccc12` (stereo not drawn) here?
A: Its Potency is “inactive”.

Q: For `CCOC(=O)C1C(c2ccc(O)cc2)NC(=O)NC1(O)C(F)(F)F` (stereo not drawn), which Potency is on record?
A: The Potency was “inactive”.

Q: Which Potency does the source give for `COc1cc(OC)cc(-c2c(-c3ccc(F)cc3)c3cc(-c4ccc5cc[nH]c5c4)ccc3n2C)c1` here?
A: The Potency was 5.22 µM (active).

Q: Which Potency does the source give for `COC(=O)c1ccc(NS(=O)(=O)c2cc3c4c(c2)C(C)C(=O)N4CCC3)cc1` (stereo not drawn) here?
A: The Potency was “inactive”.

Q: For `CCOC(=O)c1nnn2c3ccccc3c(=O)n(C)c12`, which Potency is on record?
A: The Potency was “inactive”.

Q: Which Potency does the source give for `COc1ccc(N2CCN(S(=O)(=O)c3ccc4c(c3)N(C(C)=O)CCO4)CC2)cc1` here?
A: Its Potency is “inactive”.

Q: Which Potency does the source give for `O=C(OCC(=O)N1CCN(C(=O)c2ccco2)CC1)c1cccc(O)c1` here?
A: Its Potency is “inactive”.

Q: With `COc1ccc(OCCn2ccnc2C)cc1` as the compound, how does the Potency read?
A: Its Potency is “inactive”.

Q: Which Potency does the source give for `COc1ccccc1C(=O)NC(=S)Nc1ccccc1N1CCCCC1` here?
A: The Potency was “inactive”.

Q: Which Potency does the source give for `Cn1c(SCC(=O)Nc2ccc(N3CCOCC3)cc2)nnc1C(F)(F)F` here?
A: The Potency was “inactive”.

Q: With `CSc1ccccc1C(=O)OCC(=O)N1CCN(C(C)=O)CC1` as the compound, how does the Potency read?
A: Its Potency is “inactive”.

Q: For `COc1cc(/C=N/NC(=O)c2ccc(N3CCCC3=O)cc2)ccc1O`, which Potency is on record?
A: The Potency was “inactive”.

Q: Which Potency does the source give for `CC(C)N(C(=O)COC(=O)c1ccccc1C(=O)N1CCN(c2ccc(F)cc2)CC1)C(C)C` here?
A: Its Potency is “inactive”.

Q: For `Cc1cc2c(cc1C)NC(c1ccccn1)C1=C(CC(C)(C)CC1=O)N2` (stereo not drawn), which Potency is on record?
A: The Potency was 10.4 µM (active).

Q: With `CN(CC(=O)Nc1ccc(OC(F)(F)F)cc1)C(=O)C1CCC1` as the compound, how does the Potency read?
A: Its Potency is “inactive”.

Q: With `COc1ccc(S(=O)(=O)N2CCCCC2)cc1NC(=O)c1cc([N+](=O)[O-])ccc1N1CCOCC1` as the compound, how does the Potency read?
A: Its Potency is 9.28 µM (active).

Q: Which Potency does the source give for `CCCCn1c(CN2CCN(CCO)CC2)nc2ccccc21` here?
A: Its Potency is “inactive”.

Q: For `CCCOc1ccc(Cc2c(O)nc(SC)[nH]c2=O)cc1C`, which Potency is on record?
A: The Potency was “inactive”.

Q: For `CC(C)C(=O)NC(NC(=S)NC1CCS(=O)(=O)C1)C(Cl)(Cl)Cl` (stereo not drawn), which Potency is on record?
A: The Potency was 7.38 µM (active).

Q: With `CN(NS(=O)(=O)c1cccs1)c1ncc(C(F)(F)F)cc1Cl` as the compound, how does the Potency read?
A: The Potency was “inactive”.

Q: With `CC(Sc1nnc(C2CC2)n1C1CC1)C(=O)Nc1ccc(C(N)=O)cc1` (stereo not drawn) as the compound, how does the Potency read?
A: Its Potency is “inactive”.

Q: Which Potency does the source give for `CN(C)CCCNC(=S)N1CCC(c2nc3ccccc3[nH]2)CC1` here?
A: The Potency was “inactive”.

Q: Which Potency does the source give for `O=S(=O)(c1cccc(Cn2nnc(-c3ccc(F)cc3)n2)c1)N1CCOCC1` here?
A: The Potency was “inactive”.

Q: With `Cc1ccn(CCC(=O)N2c3ccccc3CC2C)n1` (stereo not drawn) as the compound, how does the Potency read?
A: The Potency was “inactive”.

Q: With `CC(C)C(=O)Nc1c2c(nn1-c1ccccc1)CSC2` as the compound, how does the Potency read?
A: The Potency was “inactive”.

Q: For `O=C1COc2ccc(S(=O)(=O)NCCc3ccc(Cl)cc3)cc2N1`, which Potency is on record?
A: The Potency was “inactive”.

Q: Which Potency does the source give for `COc1c(O)ccc2c1CN1CCc3cc4c(cc3C1C2)OCO4` (stereo not drawn) here?
A: Its Potency is 1.85 µM (active).

Q: For `O=C(CSc1ccc2nnc(-c3ccccc3)n2n1)N1CCCc2ccccc21`, which Potency is on record?
A: Its Potency is 13.1 µM (active).

Q: For `O=C(CCCC(=O)N1CCN(c2cccc(Cl)c2)CC1)c1ccccc1`, which Potency is on record?
A: The Potency was “inactive”.

Q: Which Potency does the source give for `COc1ccc(C(=O)Nc2ccc(NC(=O)C(C)C)nc2)cc1` here?
A: Its Potency is “inactive”.

Q: Which Potency does the source give for `Fc1ccc2[nH]c3c(N4CCSCC4)ncnc3c2c1` here?
A: Its Potency is 4.65 µM (active).

Q: For `O=C(Nc1ccccc1C(=O)NCC1CCCO1)c1ccccc1F` (stereo not drawn), which Potency is on record?
A: The Potency was “inactive”.

Q: For `Cc1cccc(-[n+]2c(-c3cccc(Br)c3)[nH]c3nc4ccccc4nc32)c1`, which Potency is on record?
A: Its Potency is 13.1 µM (active).

Q: For `COCc1cc(C)n(CC(=O)NCC2CCCO2)c(=O)c1C#N` (stereo not drawn), which Potency is on record?
A: The Potency was “inactive”.

Q: With `CSCc1cc(N2CCOCC2)nc(SCc2ccc(Cl)cc2Cl)n1` as the compound, how does the Potency read?
A: Its Potency is 13.1 µM (active).

Q: With `c1ccc2sc(N3CCNCC3)nc2c1` as the compound, how does the Potency read?
A: The Potency was “inactive”.

Q: With `O=C(c1cc(COc2ccc(F)c(F)c2)on1)N1CCOCC1` as the compound, how does the Potency read?
A: Its Potency is “inactive”.

Q: With `Cc1cc(C(=O)N2CCN(c3ccccn3)CC2)c(C)o1` as the compound, how does the Potency read?
A: Its Potency is “inactive”.

Q: For `Cc1cc(OCC(=O)Nc2c(C)n(C)n(-c3ccccc3)c2=O)ccc1[N+](=O)[O-]`, which Potency is on record?
A: The Potency was “inactive”.

Q: With `O=[N+]([O-])c1ccc(Oc2ccc(F)cc2Br)c2ccncc12` as the compound, how does the Potency read?
A: The Potency was 14.7 µM (active).

Q: With `CNC(=O)COC(=O)c1cc(-c2ccc(OC)cc2)nc2ccccc12` as the compound, how does the Potency read?
A: The Potency was “inactive”.

Q: With `O=C(O)COCC(=O)NCc1csc2ccc(Cl)cc12` as the compound, how does the Potency read?
A: The Potency was “inactive”.

Q: With `CCOC(=O)c1c(NC(=O)CCC(=O)NCc2ccco2)sc2c1CCCC2` as the compound, how does the Potency read?
A: Its Potency is “inactive”.

Q: With `CC(NC(=O)c1cccc(S(=O)(=O)N2CCc3ccccc3C2)c1)c1ccco1` (stereo not drawn) as the compound, how does the Potency read?
A: The Potency was “inactive”.

Q: With `COc1ccc2c(c1)OC(O)(C(F)(F)C(F)F)CC2=O` (stereo not drawn) as the compound, how does the Potency read?
A: Its Potency is 3.29 µM (active).

Q: With `CC(NC(=O)c1ccccc1C(=O)O)c1ccc(-n2ccnc2)cc1` (stereo not drawn) as the compound, how does the Potency read?
A: The Potency was “inactive”.

Q: With `COC(=O)c1ccc(NC(=O)CSc2nnc(C3CC3)n2C)cc1` as the compound, how does the Potency read?
A: The Potency was “inactive”.

Q: For `CCN1C(=O)[C@H]2[C@@H](c3ccc(-c4ccc(OC)cc4)cc3)N[C@@](Cc3ccccc3)(C(=O)OC)[C@H]2C1=O`, which Potency is on record?
A: Its Potency is 9.28 µM (active).

Q: With `COc1cccc(C(=O)OCc2cc(=O)oc3c(C)c(C)ccc23)c1OC` as the compound, how does the Potency read?
A: The Potency was “inactive”.

Q: Which Potency does the source give for `CCOC(=O)C1=C(O)/C(=C/c2cc(C)n(-c3ccccc3)c2C)N=C1C` here?
A: The Potency was 0.0657 µM (active).
